What follows are compounds tested against CDK3/Cyclin E (Homo sapiens) (UniProt P24864+Q00526). Details: at 1 µM.
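Note: each figure is a mean percent inhibition of the CDK3/cyclin E complex.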

CDK3/Cyclin E (Homo sapiens), sequence (P24864 whole entry, looked up): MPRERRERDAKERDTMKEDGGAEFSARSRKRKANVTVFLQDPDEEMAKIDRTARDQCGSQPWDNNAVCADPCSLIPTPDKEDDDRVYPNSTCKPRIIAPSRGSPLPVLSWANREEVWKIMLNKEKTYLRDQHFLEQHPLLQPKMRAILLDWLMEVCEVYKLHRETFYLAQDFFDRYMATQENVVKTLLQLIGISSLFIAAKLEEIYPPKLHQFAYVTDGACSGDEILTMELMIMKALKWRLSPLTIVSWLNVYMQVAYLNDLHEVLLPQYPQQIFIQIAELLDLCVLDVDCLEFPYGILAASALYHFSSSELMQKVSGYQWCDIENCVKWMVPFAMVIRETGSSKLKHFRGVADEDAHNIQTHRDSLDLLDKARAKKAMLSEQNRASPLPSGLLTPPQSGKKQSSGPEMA
CDK3/Cyclin E (Homo sapiens), sequence (Q00526 whole entry, looked up): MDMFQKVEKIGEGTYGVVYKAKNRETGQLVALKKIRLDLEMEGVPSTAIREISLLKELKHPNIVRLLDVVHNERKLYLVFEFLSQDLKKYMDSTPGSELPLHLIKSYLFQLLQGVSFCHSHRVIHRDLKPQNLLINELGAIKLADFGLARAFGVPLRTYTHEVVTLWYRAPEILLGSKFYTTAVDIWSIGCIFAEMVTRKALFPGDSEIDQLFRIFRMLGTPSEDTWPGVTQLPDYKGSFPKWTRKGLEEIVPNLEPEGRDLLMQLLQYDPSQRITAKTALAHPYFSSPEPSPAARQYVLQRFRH

Compound | inhibition [%]
O=C(Nc1n[nH]c2cc(-c3ccc(F)cc3)ccc12)C1CC1 | 2.42
O=S(=O)(CCNCc1ccc(-c2ccc3ncnc(Nc4ccc(OCc5cccc(F)c5)c(Cl)c4)c3c2)o1)c1ccccc1 | -1.98
COc1cc2ncn(-c3cc(OCc4ccccc4C(F)(F)F)c(C(=O)N(C)C)s3)c2cc1OC | -0.96
COc1ccc(-c2cc3c(N)ncnc3o2)cc1 | 1.68
Cc1ccc2c(-c3ccnc(Nc4ccccc4)n3)c(-c3ccc(F)cc3)nn2n1 | 2.55
Nc1nc(-c2cccc(Cl)c2)c(-c2ccc3ncccc3n2)s1 | -3.18
CNC(=O)c1cncc(/C=C/c2ccccc2Cl)c1 | -0.07
COc1ccc2c(-c3ccnc(Nc4cccc(OC(F)(F)F)c4)n3)cnn2n1 | 20.3
CCCN1CCC(c2ccc(Nc3nc(Nc4cc(F)ccc4C(N)=O)c4cc[nH]c4n3)c(OC)c2)CC1 | -1.93
COc1cc2c(cc1Nc1nc(Nc3ccsc3C(N)=O)c3cc[nH]c3n1)N(C(=O)CN(C)C)CCC2(C)C | -1.09
Fc1ccc(-c2cc(-c3c[nH]nc3-c3ccccn3)ccn2)cc1 | -1.83
CCNC(=O)O[C@H]1CN[C@H](C#Cc2cc3ncnc(Nc4ccc(OCc5cccc(F)c5)c(Cl)c4)c3s2)C1 | 0.27
c1ccc(COc2ccc(Nc3ncnc4ccc(-c5ccco5)cc34)cc2)cc1 | -1.75
NC(=O)c1sc(-n2cnc3ccc(C(F)(F)F)cc32)cc1OCc1ccccc1Br | -2.34
CS(=O)(=O)CCNCc1ccc(-c2ccc3ncnc(Nc4ccc(OCc5ccccc5)c(C(F)(F)F)c4)c3c2)o1 | -3.61
CC(=O)Nc1cccc(C#Cc2cncnc2Nc2ccc(OCc3cccc(F)c3)c(Cl)c2)c1 | 0.86
CCn1c(-c2nonc2N)nc2ccccc21 | 1.41

Compound | inhibition [%]
COc1cccc(-n2ncc3c(N/N=C/c4ccc(F)cc4)ncnc32)c1 | 4.95
CCN1CCC(CC(=O)Nc2n[nH]c3nnc(-c4cccc(F)c4F)cc23)CC1 | 2.37
COc1cc(Nc2nccc(Nc3ccc4c(C)n[nH]c4c3)n2)cc(OC)c1OC | 4.99
CCn1c(-c2nonc2N)nc2cnc(Oc3cccc(NC(=O)c4ccc(N(C)C)cc4)c3)cc21 | -1.3
COc1ccc(-c2oc3ncnc(N)c3c2-c2ccc(NC(=O)Nc3cc(C(F)(F)F)ccc3F)cc2)cc1 | 42.4
CCN(CC)S(=O)(=O)c1ccc(OC)c(Nc2ncc(-c3ccccc3)o2)c1 | -0.01
Fc1ccc(-c2nn3ncccc3c2-c2ccnc(Nc3ccc4c(c3)OCCO4)n2)cc1 | -2.65
CCCN(CCS(C)(=O)=O)Cc1ccc(-c2ccc3ncnc(Nc4ccc(OCc5cccc(F)c5)c(Cl)c4)c3c2)o1 | -1.26
CCn1c(-c2nonc2N)nc2c(C#CC(C)(C)O)nc(OC[C@H](N)c3ccccc3)cc21 | -0.33
COc1cccc(-c2c[nH]c3c(N/N=C/c4ccncc4)ncnc23)c1 | 51.3
c1cc(-c2cnn3nc(N4CCOCC4)ccc23)nc(NC2CC2)n1 | 17.4
CN(C)CCOc1ccc(-c2nc(-c3ccncc3)c(-c3ccc4c(c3)CC/C4=N\O)[nH]2)cc1 | -2.98
CCc1nn2ncccc2c1-c1ccnc(NC2CC2)n1 | 2.56
Clc1ccc(-c2nn3ncccc3c2-c2ccnc(Nc3ccccc3)n2)cc1 | -0.36
COc1cc(/C=N/Nc2ncnc3[nH]ncc23)ccc1O | 6.95
NS(=O)(=O)c1ccc(Nc2ncc(-c3ccccc3)o2)cc1 | 77.2
COc1ccc2[nH]c3c4[nH]c5ccc(OC)cc5c4c4c(c3c2c1)C(=O)NC4=O | 6.02

Source: ChEMBL document CHEMBL1961873, “Compounds: GSK PKIS; Assays: Nanosyn kinase panel” (2012)
